In the supplement of paper PMC6555819:

Tests used:
Assay in all cases: PBM binding z-score (relative to random genomic background probes); higher = stronger binding; sequences stand for … in GC…GCGATTGACAGCGTAGAATGAAGG
[1] = system: FXR:RXRa (NR concentration 270 nM, RXRa partner concentration 90 nM)
Summary of the method: (§1)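 Binding buffer was PBS pH 7.4 with 2% milk, 0.02% Triton X-100, 1 mM DTT, 0.2 mg/mL BSA and 0.4 mg/ml salmon testes DNA. In it, ligand-free nuclear receptor dimers were incubated 1 h on custom Agilent 4×180K protein-binding microarrays carrying double-stranded probes. Antibodies against each partner (one per run) detected binding, and z-scores were calculated against random background probes after regression normalization of scanned fluorescence.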

[2] = system: LXRa:RXRa (NR concentration 270 nM, RXRa partner concentration 90 nM)
Summary of the method: as §1

[3] = system: LXRa homodimer (NR concentration 270 nM)
Summary of the method: as §1

[4] = system: LXRb:RXRa (NR concentration 270 nM, RXRa partner concentration 90 nM)
Summary of the method: as §1

[5] = system: LXRb homodimer (NR concentration 270 nM)
Summary of the method: as §1

[6] = system: PPARa:RXRa (NR concentration 270 nM, RXRa partner concentration 90 nM)
Summary of the method: as §1

[7] = system: PPARg:RXRa (NR concentration 180 nM, RXRa partner concentration 90 nM)
Summary of the method: as §1

[8] = system: PPARg:RXRa 270nM:90nM, anti-RXR (NR concentration 270 nM, RXRa partner concentration 90 nM)
Summary of the method: as §1

[9] = system: PPARg:RXRa 30nM:10nM, anti-RXR (NR concentration 30 nM, RXRa partner concentration 10 nM)
Summary of the method: as §1

[10] = system: PPARg:RXRa 90nM:30nM, anti-RXR (NR concentration 90 nM, RXRa partner concentration 30 nM)
Summary of the method: as §1

Row | Sequence | PBM binding z-score [1] | PBM binding z-score [2] | PBM binding z-score [3] | PBM binding z-score [4] | PBM binding z-score [5] | PBM binding z-score [6] | PBM binding z-score [7] | PBM binding z-score [8] | PBM binding z-score [9] | PBM binding z-score [10]
1 | TGAATCAGGTTATAAGATCAGGGAACGTTGCAAA | 0.101 | 0.162 | -0.396 | 0.0988 | -0.425 | 0.709 | 0.475 | 0.863 | 0.155 | 0.477
2 | TCTGCTAGGTCAGTTGCTCAGCTAACGAGCTGCC | 0.259 | 0.241 | -0.836 | -0.204 | -0.131 | 0.67 | -0.489 | 1.14 | 0.796 | 1.19
3 | ATCTCTAGGTAAAAATAGTTCAGTGAATGCAAAT | 0.334 | 4.28 | 0.864 | 0.965 | 0.656 | 0.534 | 0.601 | 0.436 | 0.563 | 0.283
4 | TGACCAAGGTGAGCTGAGGTCGTTGATCCAACTC | 0.866 | 1.01 | -0.752 | 0.289 | -1.36 | 1.62 | 0.26 | 0.767 | -0.66 | 0.279
5 | GCTAGCACGCCATTTGGGTCACTCAATGACGGGC | -0.103 | -0.15 | -0.585 | -0.179 | -1.07 | 1.13 | 0.747 | 0.379 | -0.294 | 0.152
6 | TTACCAAGGTGAAAGGTCGTCGATGCACGCCTTG | 3.2 | 3.29 | 0.0373 | 2.77 | -0.541 | 5.6 | 9.29 | 8.47 | 7.23 | 9
7 | CCAGACAGGTGAAAGTTAACTCAGTCTGGTACGC | -0.0765 | 0.237 | -0.419 | 0.191 | -0.617 | 2.21 | 2.62 | 4.15 | 1.99 | 3.83
8 | TTACCAAGGTGAAGGTCGTTGATCCCTCTGTAGA | 2.37 | 2.03 | -0.222 | 1.45 | -0.739 | 2.55 | 3.15 | 3.94 | 2.09 | 3.67
9 | CAAAGTAGGTCACAGAGGTCAAAGTCCGTGCGTA | 7.06 | 6.7 | 7.7 | 6.5 | 2.52 | 6.75 | 10.4 | 8.33 | 7.56 | 8.58
10 | CCTAGCGGGCCAATCTGGGTCACTCAAGGCTTGA | 0.251 | 0.915 | -0.728 | 0.534 | -1.32 | 2.88 | 1.65 | 1.99 | -0.227 | 1.17
11 | TCTATTAGTTGATTAGGGCAACTGAAACAGCGGA | 0.195 | 0.677 | 0.0182 | 0.747 | 0.522 | 0.782 | 0.0466 | 1.87 | 3.5 | 2.6
12 | GCGACTGGGGCATCAGCAGGTTACCATTACTTAA | -0.552 | -0.326 | -0.0382 | 0.719 | -1.11 | 0.893 | 0.716 | 0.73 | -0.277 | 0.0982
13 | AATACAGGGTCATCGTCGGCCAGAGTACGCACAG | 7.47 | 6.48 | 2.78 | 4.83 | 1.41 | 6.44 | 6.81 | 6.01 | 2.65 | 4.97
14 | CGTCCAAGGTCGTAGGAGGTCAGTGAAGACAGAT | 4.38 | 4.75 | 1.14 | 3.33 | -0.833 | 4.12 | 1.79 | 2.5 | 0.257 | 1.32
15 | ATACCAAGGTGAGCGTGAGGTCGTTGATACTAAC | 1.64 | 1.3 | 0.0516 | 1.31 | -0.401 | 2.05 | 1.03 | 0.903 | 0.0304 | 0.391
16 | ACTAGCAGGCCAAGTTTGGGTCGCTCAAACAAAG | -0.398 | -0.635 | -0.922 | -0.551 | -0.759 | -0.185 | -0.746 | -0.638 | -1.08 | -1.15
17 | TAGCCTAGGTCATGGGCCAGTAGACCACGCGAAC | 4.96 | 3.57 | 0.0345 | 2.2 | -0.335 | 4.38 | 4.13 | 3.94 | 1.03 | 3.07
18 | AGAACGAGGGCAGGCTGAGTTGATAGCAGAGTAG | -0.312 | -0.562 | -0.661 | -0.676 | -1.05 | 0.187 | 0.64 | 0.432 | -0.189 | -0.155
19 | TCTAGTAGATCAACAGGAGGTTAAGAAAGATCGA | 0.568 | 1.07 | 0.252 | 0.768 | -0.7 | 1.36 | 0.296 | 1.55 | 2.92 | 2.01
20 | TCTGCTAGGTCAGTTTGTCAGCTAACGAGCTGCC | 0.772 | 0.567 | -0.461 | 0.457 | 0.977 | 1.03 | -0.179 | 1.12 | 1.38 | 1.4
21 | CCTACTGGGCCAAGGCCATTGATCAGTCAAAGCA | -0.412 | -0.51 | -0.664 | -0.606 | -0.891 | -0.0978 | 0.449 | 0.724 | -0.7 | -0.174
22 | CGTCAAAGTTCAACTAAGGTAACGAAAAGCACGC | 7.29 | 6.07 | 3.55 | 3.97 | 2.13 | 5.07 | 4.84 | 5.42 | 2.21 | 4.48
23 | TAGCCTAGGTCATTGGGCAAGTATAGTACGCATC | 4.44 | 3.37 | 0.712 | 2.16 | 0.361 | 3.46 | 2.93 | 3.07 | 0.725 | 1.95
24 | TATACAGGGTCAAAGTCCAGAGTACGAATGTCGA | 6.87 | 6.67 | 3.54 | 5.33 | 3.32 | 5.98 | 6.93 | 6.5 | 3.78 | 5.77
